# Test results reported in PubChem BioAssay AID651812 (National Center for Advancing Translational Sciences (NCATS), 2012).
# Among all 2,100 compounds or so, about 650 (31%) were called active. Inconclusive results (about 16%) are left out. The call rests on the fitted dose curve; in most records, active means well fitted inhibition curve with a large enough effect; inconclusive means small, poorly fitted or top-dose-only effect; inactive means flat fitted curve, though single readings scatter. Some of the results follow. Entries that show only a call come without a potency.
# Test: qHTS for inhibitors of Vif-A3G interactions: Cherry picks; further: nearly all actives have a fitted effect of over 80% in size
# Conditions: HeLa A3G-eYFP + Vif (tagged APOBEC3G with the HIV-1 protein that degrades it), 24 h; Potency: eYFP fluorescence increase; series mostly up to 36.9 µM
# Method in brief: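 Cherry-picked compounds tested at several concentrations on A3G-eYFP/Vif HeLa cells for 24 hours; loss of Vif-driven degradation read as eYFP fluorescence by cytometric plate imaging, 488 nm excitation, 500-530 nm emission.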
# Potency means the concentration at half of the fitted maximal effect.
row,Structure (SMILES),Potency
1,Cc1ccc(C(=O)CSC2=C(C#N)C(c3ccco3)C3=C(CCCC3=O)N2)cc1 (configuration not stated),inactive
2,CCOc1ccc(S(=O)(=O)Nc2cc3c(C(=O)OC)c(COC)oc3c3ccccc23)cc1,inactive
3,Cc1cc(C(=O)N/N=C/c2ccc(C)o2)c2ccccc2n1,inactive
4,Cc1nc(SCC(=O)c2ccccc2)c(C#N)c(-c2ccco2)c1C(=O)NCc1ccco1,inactive
5,CCCCOc1ccc(-c2nnn(CC(=O)NCc3ccco3)n2)cc1,inactive
6,O=C1/C(=C/c2ccc(O)cc2)SC(=S)N1CC1CCCO1 (configuration not stated),inactive
7,Cc1ccc(S(=O)(=O)N2CCN(C(=O)CSC(=S)N3CCCC3)CC2)c(C)c1,inactive
8,CCN(CC)c1nc2ccccc2nc1C(C#N)C(=O)NCCc1ccccc1 (configuration not stated),3.66 µM (active)
9,CCS(=O)(=O)N1N=C(c2cccc(NS(C)(=O)=O)c2)CC1c1ccc(C)cc1 (configuration not stated),18.4 µM (active)
10,COc1ccc2[nH]cc(/C=C/c3cc[n+](C)cc3)c2c1,13 µM (active)
11,CN(C)c1ccc(/C=C/c2ccncc2)cc1,20.6 µM (active)
12,C=C1C(=O)O[C@@H]2[C@H]1[C@@H](OC(=O)/C(C)=C/C)C/C(C)=C\C(=O)/C=C(\C)[C@@H]2O,inactive
13,Cc1ccc(Nc2nc(-c3cccnc3)nc3ccccc23)cc1,inactive
14,Cn1c(=S)c2[nH]c(SCCN3CCCC3)nc2n(C)c1=O,inactive
15,C=CCN1C(=O)/C(=C2/Sc3ccc(OC)cc3N2CC)SC1=S,14.6 µM (active)
16,CCOc1cc(/C=C(/C#N)C(=O)Nc2ccc(O)cc2)cc(Br)c1O,15.8 µM (active)
17,CN1/C(=C\C=C(C#N)C#N)C(C)(C)c2ccccc21,20.6 µM (active)
18,COc1ccc(-c2cc3ccccc3oc2=O)cc1NC(=S)NC(=O)c1ccc2c(c1)OCCO2,inactive
19,Cc1ccc(-c2cc(C(=O)N/N=C/c3c[nH]c4ccccc34)[nH]n2)cc1,inactive
20,CN(C)c1ccc(/C=C/c2cc(/C=C/c3ccc(N(C)C)cc3)c3ccccc3n2)cc1,6.51 µM (active)
21,O=C(/C=C/c1ccco1)N1CCc2ccccc21,inactive
22,Cc1cc(C)nc(NC(=S)Nc2cccc(Cl)c2Cl)c1,inactive
23,CC(C)CN(CC(C)C)S(=O)(=O)c1ccc(C(=O)Nc2sc3c(c2C(N)=O)CCN(C(C)C)C3)cc1,18.4 µM (active)
24,CCOC(=O)C(=Cc1ccc(-n2ccnc2)cc1)C(=O)OCC,inactive
25,O=c1[nH]c2ccccc2n2c(=S)[nH]nc12,inactive

row,Structure (SMILES),Potency
1,Cc1[nH][nH]c(=O)c1C(c1c(C)[nH][nH]c1=O)c1cn(Cc2ccccc2Cl)c2ccccc12,inactive
2,COc1cc(Br)c(/C=C(\C#N)c2nc3ccccc3[nH]2)cc1OC,18.4 µM (active)
3,COc1cc(-c2cnc3c(NC(C)=O)cc(-c4ccccc4CN(C)C)cn23)cc(OC)c1OC,inactive
4,CS(=O)(=O)Nc1cccc(C2=NN(S(C)(=O)=O)C(c3ccc4c(c3)OCO4)C2)c1 (configuration not stated),inactive
5,Cc1ccc(-c2nc(C=Nc3ccc(O)cc3)c(O)o2)cc1,inactive
6,CCc1cccc2c(C(O)c3c[nH]c4ccccc34)c[nH]c12 (configuration not stated),20.6 µM (active)
7,CCCOC(=O)/C(=C\c1ccc([N+](=O)[O-])o1)NC(=O)c1ccccc1,inactive
8,COc1ccc(C2=NOC(C(=O)NCc3ccc(F)cc3)C2)cc1 (configuration not stated),inactive
9,O=C(Nc1nc2ccccc2s1)c1ccc([N+](=O)[O-])o1,inactive
10,CCOc1ccccc1C1CC(c2cccs2)=NN1S(C)(=O)=O (configuration not stated),13 µM (active)
11,C=C(/C=C/c1ccc(N(C)C)cc1)c1nc2ccccc2s1,18.4 µM (active)
12,O=C(Cn1cnc2c(cnn2-c2ccc(F)cc2)c1=O)NCc1ccco1,inactive
13,Cc1cccc(C)c1OCCNC(=O)C(=O)NCc1ccco1,inactive
14,COc1ccc(-c2nc3cnccn3c2NC2CCCCC2)cc1-c1cccc(Cl)c1,inactive
15,COc1ccc(S(=O)(=O)Nc2cccc3ccccc23)cc1,inactive
16,CCOc1ncccc1C(=O)OCc1ccc(C(=O)OC)cc1,inactive
17,O=[N+]([O-])c1ccccc1S(=O)(=O)Nc1ccc(-c2ccc(N3CCOCC3)nn2)cc1,23.1 µM (active)
18,Nc1nn(-c2ccccc2)c(N)c1N=Nc1ccccc1,inactive
19,O=C(COc1ccccc1)NC(=S)Nc1cccc2c(O)cccc12,inactive
20,Cc1ccc(NC(=O)/C=C/c2ccc([N+](=O)[O-])s2)c(C)c1,5.8 µM (active)
21,C[n+]1ccc(/C=C/c2cc[n+](C)c3ccccc23)c2ccccc21,inactive
22,CC1CCN(C(=O)C(C)Sc2nc(-c3ccccc3)cc(C(F)(F)F)n2)CC1 (configuration not stated),inactive
23,O=C(O)c1cccc(-c2ccc(/C=N/Nc3ccc([N+](=O)[O-])cc3)o2)c1,18.4 µM (active)
24,Cc1cc(/C=C2\SC(=S)N(C)C2=O)c(C)n1-c1ccc(O)cc1,20.6 µM (active)
25,COc1ccc(-n2c(O)c(/C=N/NS(=O)(=O)c3cc(C)ccc3C)c3ccccc3c2=O)cc1OC,16.4 µM (active)

row,Structure (SMILES),Potency
1,COc1cccc(CNCCSc2nnnn2C)c1OCc1ccc(F)cc1,inactive
2,COc1cc(/C=C/c2ccnc3ccccc23)ccc1N(C)C,20.6 µM (active)
3,O=C(Nc1ccc2c(c1)OCCO2)C(=O)c1c[nH]c2ccccc12,inactive
4,CC(=O)Nc1ccc(-c2ccnc3c2CC(C)(C(=O)NCc2ccco2)O3)cc1 (configuration not stated),inactive
5,CCCCN(C(=O)c1ccc([N+](=O)[O-])s1)c1c(N)n(CCCC)c(=O)[nH]c1=O,inactive
6,COc1ccccc1CCC(=O)Nc1ccc2c(c1)c(=O)n(C)n2Cc1ccc(F)cc1,inactive
7,CC(/C=N/NC(=O)c1cc(-c2ccc3ccccc3c2)n[nH]1)=C\c1ccco1,inactive
8,N#CC1=C(N)Oc2ccc3ccc(O)cc3c2C1c1ccsc1 (configuration not stated),inactive
9,O=C(c1ccccn1)C1CCCN(Cc2cn[nH]c2-c2cc3ccccc3o2)C1 (configuration not stated),inactive
10,COc1cc2ccccc2cc1C(=O)N/N=C/c1cccnc1,inactive
11,COc1ccc(-c2cc(NC=O)c3ncc(-c4cccc(C(F)(F)F)c4)n3c2)cc1OC,inactive
12,CCn1c(CNC(=O)c2cc(OC)c(OC)c(OC)c2)cc2cc(C)ccc21,inactive
13,COc1ccc(NC(=O)c2ccc3c(c2)c(C)c(C)n3Cc2ccc(F)cc2)cc1,inactive
14,COc1ccccc1N1CCN(C(=O)c2ccc3ncsc3c2)CC1,inactive
15,COc1ccc(-n2c(O)c(/C=N/NS(=O)(=O)c3ccc(C)cc3)c3ccccc3c2=O)cc1OC,18.4 µM (active)
16,CN(C)c1ccc2ccc3cccc4ccc1c2c34,14.6 µM (active)
17,CN1C/C(=C/c2cccnc2)C(=O)/C(=C/c2cccnc2)C1,inactive
18,CC1=C(n2nnc3ccccc32)C(c2ccccc2)C(C#N)=C(N)O1 (configuration not stated),inactive
19,Cc1ccc2[nH]c3c(c2c1)CCCC3NC(=O)CCl (configuration not stated),inactive
20,COc1cc(/C=C2\SC(=S)N(NC(=O)c3ccccc3O)C2=O)ccc1O,23.1 µM (active)
21,COc1ccc(OCCCC(=O)N2CCN(S(=O)(=O)c3cccc(F)c3)CC2)cc1,inactive
22,COc1cccc(Cn2c(-c3nonc3NC(C)=O)nc3ccccc32)c1,inactive
23,COc1ccc2[nH]c(C(=O)N/N=C/c3ccc(OC)c(O)c3)cc2c1,inactive
24,CC(=O)c1cccc(NC(=O)C2CCCN(S(=O)(=O)c3cccc4nonc34)C2)c1 (configuration not stated),inactive
25,CCC1CC=CC2C1C(=O)N(Cc1ccccc1)C2c1ccoc1 (configuration not stated),inactive

row,Structure (SMILES),Potency
1,CCN(C)c1ccc(/C=C/c2ccnc3ccccc23)cc1,20.6 µM (active)
2,CN(C)c1ccc(/C=C/C(=O)c2c(O)c3ccccc3oc2=O)cc1,1.46 µM (active)
3,O=[N+]([O-])c1cc(-c2nc(-c3ccccc3)no2)ccc1NCc1ccco1,10.3 µM (active)
4,Cn1c(-c2ccccc2)cc2c3no[n+]([O-])c3ccc21,inactive
5,CC(C)NC(=S)N/N=C1\CCCCc2ccccc21,inactive
6,COc1ccccc1/C=N/NC(=O)c1cc2c(OC)c(OC)ccc2[nH]1,inactive
7,Cc1cc(N/N=C/c2ccc([N+](=O)[O-])o2)nc2ccccc12,20.6 µM (active)
8,CCN(CC)c1ccc2c(c1)oc(=O)c1c(Cl)cc(=O)oc12,23.1 µM (active)
9,CN(C)c1ccc(/C=C/c2ccnc3cc(Cl)ccc23)cc1,13 µM (active)
10,CCOc1cc(/C=C2\CCC/C(=C\c3cc(Cl)c(O)c(OCC)c3)C2=O)cc(Cl)c1O,12.5 µM (active)
11,O=[N+]([O-])c1ccc(N/N=C\c2cccn2-c2ccccc2)nc1,inactive
12,Cc1cc(C)n(S(=O)(=O)/C=C/c2ccccc2)n1,inactive
13,Cc1c(=O)n(OCc2ccc(Cl)cc2)c2ccccc2[n+]1[O-],inactive
14,Cc1nc2cc(NC(=O)CSc3nc4c(C)cccc4cc3C#N)ccc2s1,13 µM (active)
15,S=c1[nH]cnc2sc(-c3ccccc3)cc12,inactive
16,COCCCNc1nc2ccccc2nc1NS(=O)(=O)c1ccccc1,inactive
17,CCc1cc(/C=C/c2ccnc3ccccc23)ccc1N(C)C,18.4 µM (active)
18,COc1ccc(C(=O)Nc2ccc3c(c2)N(C)C(=O)c2ccccc2S3)cc1OC,inactive
19,O=C1S/C(=C\c2ccc(N3CCOCC3)o2)C(=O)N1c1ccccc1,2.8 µM (active)
20,Cc1cccc(CSc2cccc3cccnc23)c1,inactive
21,COc1cc(C2Sc3ccccc3NC3=C2C(=O)OC3)cc(OC)c1OC (configuration not stated),inactive
22,CC1CCCCC1NC(=O)/C(C#N)=C/C=C/c1ccccc1[N+](=O)[O-] (configuration not stated),inactive
